Screening results deposited in PubChem by National Center for Advancing Translational Sciences (NCATS).
In the library only some 2.4% were active in any assay of this set; here they are far more common.
D2 PAM-1 – HTS Assay for Positive Allosteric Modulators of the Human D2 Dopamine Receptor: Primary Screen for Potentiators. D(2) dopamine receptor (Homo sapiens), P14416. HEK293 T-REx D2, calcium flux, EC20 dopamine potentiation. potentiation, % at 10 µM. 340,000 tested, 0.34% active;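 active means potentiation over 3 SD above the plate norm, cut at about 30% in these data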; further: 0% is about no effect
Target sequence (P14416 whole entry, looked up): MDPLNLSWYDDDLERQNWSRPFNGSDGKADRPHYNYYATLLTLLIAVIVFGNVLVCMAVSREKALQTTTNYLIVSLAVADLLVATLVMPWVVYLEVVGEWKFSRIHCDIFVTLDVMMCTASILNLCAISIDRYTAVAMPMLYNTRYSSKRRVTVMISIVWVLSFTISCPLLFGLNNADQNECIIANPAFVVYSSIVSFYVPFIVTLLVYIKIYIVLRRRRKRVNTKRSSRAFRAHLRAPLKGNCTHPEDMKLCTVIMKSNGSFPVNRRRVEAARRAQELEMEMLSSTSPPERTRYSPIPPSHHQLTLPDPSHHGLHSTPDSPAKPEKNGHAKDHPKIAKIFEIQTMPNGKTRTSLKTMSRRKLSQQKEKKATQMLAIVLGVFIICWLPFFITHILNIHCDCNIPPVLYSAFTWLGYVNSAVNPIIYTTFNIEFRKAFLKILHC
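Tetracycline-induced Hek293 Trex D2 cells, force-coupled to calcium, loaded with no-wash calcium dye. Compound added with 180 s kinetic read for agonism, then EC20 dopamine and a further 180 s read for potentiation.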
D2 ag-1 – Beta-Arrestin HTS for Positive Allosteric Modulators of the Human D2 Dopamine Receptor: Agonists. D(2) dopamine receptor (Homo sapiens), P14416. DiscoveRx PathHunter D2 beta-arrestin, luminescence, 90 min; 100% = 57 uM dopamine signal. activation, % (test concentration not listed). 360,000 tested, 0.084% active; in the data active means activation above about 40%; inconclusive means between about 15% and that limit
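Agonist mode: compounds alone added to overnight-plated D2 PathHunter cells for 90 min at 37 C, with 57 uM final dopamine (EC100) defining full response. Beta-arrestin recruitment detected by chemiluminescent reagent, read after 1 h at ambient temperature.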
D2 ag-2 – HTS Assay for Allosteric Agonists of the Human D2 Dopamine Receptor: Primary Screen for Agonists; D(2) dopamine receptor (Homo sapiens), P14416; 340,000 tested, 0.53% active; HEK293 T-REx D2 cells, calcium flux agonist mode; AID 485358, 2010; activation, % at 2 µM;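 active means activation over 3 SD above normal in the single-dose calcium agonist read, cut at about 30% in these data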; further: 0% is about no effect
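Tetracycline-induced HEK293 Trex cells with D2 receptor force-coupled to calcium signaling, plated overnight at 30 C and loaded with no-wash calcium dye. Calcium flux read kinetically for 180 s after compound addition; responses flag agonists.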
D2 PAM-2 – Beta-Arrestin HTS for Positive Allosteric Modulators of the Human D2 Dopamine Receptor: Potentiators. D(2) dopamine receptor (Homo sapiens), P14416. DiscoveRx D2 beta-arrestin cells, luminescence, 90 min; 100% = 57 uM dopamine signal. potentiation, % (no concentration beside the values). 360,000 tested, 0.23% active. AID 624464, 2012; in the data active means potentiation above about 50%; inconclusive means mostly about 30% to 49%
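PathHunter beta-arrestin assay in DiscoveRx D2 cells. Compounds were added with an EC20 of dopamine (50 nM final) for 90 min at 37 deg C. Luminescence was read 1 h after detection reagent, with 57 uM dopamine as the EC100 control.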
D2 antagonist – HTS Assay for Allosteric Antagonists of the Human D2 Dopamine Receptor: Primary Screen for Antagonists; D(2) dopamine receptor (Homo sapiens), P14416; HEK293 TREx D2 cells, calcium flux, dopamine EC80; inhibition, % at 10 µM; 340,000 tested, 2% active; in the data active means inhibition above about 30%; inactive means below that, where a call was filed; further: 0% is about no effect
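Read-out: kinetic calcium fluorescence (1 cycle/s) in inducible HEK293 T-REx D2 cells after an EC80 dopamine addition that followed 180 s compound preincubation. Loss of the dopamine response indicates antagonism.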
The depositor's hits bear a star; ? = inconclusive; . = not tested or not shown.

SMILES	D2 PAM-1	D2 ag-1	D2 ag-2	D2 PAM-2	D2 antagonist
Cc1ccc(C(=O)NCc2ccccc2CN2CCCC2)cc1S(=O)(=O)N1CCOCC1	-28	-1	0	-31	51*
CC(=O)N1c2ccccc2CC1C(=O)N1CCN(c2cccc(C)c2C)CC1 (stereo unspecified)	0	.	0	.	.
COc1ccc(NC(=O)CSc2nnc(-c3nonc3NC(C)=O)n2C)cc1Cl	-17	.	-1	.	.
CC1CCCCC1NC(=O)CN1CCN(Cc2ccccc2Cl)C1=O (stereo unspecified)	12	-4	1	-10	4
Cc1ccccc1-c1nc(CN(Cc2c(C)nn(C)c2C)C2CC2)c(C)o1	-2	-12	7	-10	30*
O=C(CCN1C(=O)C2CCCCC2C1=O)N1CCN(S(=O)(=O)c2ccccc2)CC1 (stereo unspecified)	13	-4	-2	13	-6
O=c1c2ccc(Cl)cc2[nH]c(=S)n1CCCN1CCOCC1	-20	-5	0	-18	34*
Clc1cccc(-c2ccc(CNCCCN3CCOCC3)o2)c1	-21	-3	-1	-20	92*
COc1ccc(C(=O)N2CCN(S(=O)(=O)c3ccc(F)cc3)CC2)cc1OC	0	7	0	-2	39*
CC1CN(CN2C(=O)c3ccccc3C2=O)CC(C)O1 (stereo unspecified)	4	-1	-1	-7	11
O=C1C(Nc2cccc(O)c2)=C(N2CCCCC2)C(=O)c2ccccc21	4	4	0	65*	-5
Nc1c2c(nc3c1CCC3)CCCC2	-7	.	1	.	31*
Cc1cc([N+](=O)[O-])nn1Cc1noc(C(=O)NCCc2ccccn2)n1	4	-1	0	-1	-1
Cc1cccc(NC(=O)CCCN2C(=O)c3ccccc3C2=O)n1	2	-5	2	-12	34*
Cc1ccc(NC(=O)Cc2nnc(SCC(=O)NC3CCCC3)n2C)cc1C	19	-5	-1	-6	31*
CC(=O)/C(C#N)=C1\NC(=O)C(Cc2ccccc2C)S1 (stereo unspecified)	3	-3	0	-5	-3
COc1ccc(-c2cc3c(=O)n(CC(=O)Nc4cc(F)ccc4F)ccn3n2)cc1OC	7	.	1	.	.
CN(C(=O)COC(=O)C12CC3CC(CC(C3)C1)C2)c1c(N)n(Cc2ccccc2)c(=O)[nH]c1=O	6	-3	0	-12	47*
O=C(Nc1ccc(Br)cc1)c1ccc2ncsc2c1	-27	1	0	-13	36*
CN(CCOc1ccccc1)CCOc1ccccc1	-47	-1	-1	-14	37*
Cc1ccc(Cn2ncc3c(N4CCN(C)CC4)ncnc32)cc1	-33	5	0	-11	55*
CCCOc1ccc(C(=O)NCC(c2ccc(OC)cc2)N2CCCCC2)cc1 (stereo unspecified)	-23	.	.	.	.
c1ccc(CCNCCCOc2cccc3ccccc23)cc1	1	-7	1	-27	35*
CC(C)N(C(=O)Cn1cc(S(=O)(=O)Cc2ccc(Cl)cc2)c2ccccc21)C(C)C	-4	.	0	.	.
CCCCn1c(=O)[nH]c2nc3cc(N)ccc3nc2c1=O	-9	-3	61*	22	-24
SMILES	D2 PAM-1	D2 ag-1	D2 ag-2	D2 PAM-2	D2 antagonist
O=C(Oc1ccccc1Cl)c1ccc2c(=O)n3c(nc2c1)CCC3	19	10	0	-12	8
CN1CCN(C(=O)c2ccccc2NC(=O)c2ccccc2Br)CC1	9	2	0	6	3
COc1ccc(C(CNC(=O)C(C)(C)Oc2ccc(Cl)cc2)N2CCOCC2)cc1 (stereo unspecified)	.	-7	.	-36	.
CSCCC(N=C1NS(=O)(=O)c2ccccc21)C(=O)NCCc1ccccc1 (stereo unspecified)	-22	-1	1	-27	42*
CCOC(=O)N1CCC(Nc2c(NCCN3CCN(Cc4ccccc4)CC3)c(=O)c2=O)CC1	-15	0	0	-19	23
O=C(C1CCN(S(=O)(=O)c2ccccc2)CC1)N1CCc2ccccc21	-12	-2	98*	-4	28
Cc1ccc(S(=O)(=O)N(C)C)cc1NC(=S)Nc1ccc2cn[nH]c2c1	-12	-4	-2	-14	43*
O=C(O)c1nn(CCOc2c(Cl)cccc2Cl)c(=O)c2ccccc12	45*	3	-1	-2	4
Cc1ccc(S(=O)(=O)n2cc(-c3ccccc3)c(N)n2)cc1	-3	-2	-1	-8	4
CCOc1ccc(C(=O)Oc2cc(C)[nH]c(=O)c2[N+](=O)[O-])cc1	6	-3	0	-2	15
C=CCOc1ccccc1CN1CCC(C(=O)Nc2cccc(-c3ccn[nH]3)c2)CC1	-4	0	1	-33	92*
COc1ccccc1CNC(=O)COC(=O)c1n[nH]c2ccccc12	-2	-1	-1	-8	-4
CC(C)(C)C(=O)NC(=S)NNC(=O)c1ccc(Cl)cc1Cl	-37	-5	116*	-9	91*
COCCCNC(=O)c1c[nH]c2ccc(S(=O)(=O)N3CCc4ccccc43)cc2c1=O	38*	7	0	7	-8
CC(=O)c1ccc2c(c1)N(CCCN1CCC(CCO)CC1)c1ccccc1S2	-15	-9	-1	-39	74*
Cc1cccc(C)c1NS(=O)(=O)c1ccc2c(c1)C(=O)c1ccccc1C2=O	11	11	0	60*	-2
CCc1cccc(NC(=O)Nc2cccs2)c1	-11	1	1	-38	32*
O=C(Nc1ccccc1)c1cc(C2CCCN(C(=O)c3cccs3)C2)on1 (stereo unspecified)	.	12	.	3	.
COc1ccc(CCN2CC(C(=O)N3CCCCCC3)CCC2=O)cc1 (stereo unspecified)	-16	-4	0	-14	3
Cc1c(C)n(C)c2ccc(C(=O)N3CCN(c4ccccc4)CC3)cc12	-6	-2	1	2	.
C/C(=N\NC(N)=S)C1=CCC2C3CC[C@H]4CC(O)CC[C@]4(C)C3CC[C@]12C (stereo partly specified)	6	5	-1	3	-18
CCc1ccc(-c2nn(CC(=O)Nc3ccccc3C)c3c2cnc2ccc(C)cc23)cc1	6	.	.	.	.
O=C(Nc1cccc(F)c1)c1ccc2snnc2c1	-10	.	0	.	.
CCOc1ccccc1CNC(=O)CCn1c(=O)c2cccn2c2ccc(F)cc21	1	.	1	.	.
CCOC(=O)C1(C)C=C(Nc2ccc(O)cc2)C(=O)N1c1ccc(O)cc1 (stereo unspecified)	-1	?	-1	104*	-4
